Reference: PubChem BioAssay AID1159580 (chemical genetic matrix, 2015)
Values joined by “and” are separate entries in the source; they are usually repeats but may differ in a detail not shown here. Equal values may be shown once. Screen size: about 5,500 compounds; about 2,000 (36%) were called active. Inconclusive results (about 18%) are left out. Cut-off read from the data, not from the text of the source: active = normalized growth mostly below about 0.91 (no sharp cut-off); inconclusive = no clear call, values can overlap the other calls; inactive = mostly above about 0.92. Some of the results follow.

Experiment: chemical genetic growth profiling, strain panel (AID 1159580);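 note: tested at 20 µM; growth read once vehicle control cultures reached saturation at 30 °C; 1 = growth at the plate median or of vehicle wells; lower values mean less growth of the strain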
Settings: S. cerevisiae deletion strains, growth OD

Measured: normalized growth

Cn1nnnc1SCC1=C(C(=O)O)N2C(=O)C(NC(=O)C(O)c3ccccc3)C2SC1 (configuration not stated)
inactive: locus YAL013W, strain DEP1, hits give low values 1.02 | locus YAL021C, strain ccr4, hits give low values 0.97 | locus YAL026C, strain drs2, hits give low values 0.972 | locus YAL030W, strain snc1, hits give low values 0.983 | locus YBL061C, strain skt5, hits give low values 0.97 | locus YBR009C, strain hhf1, hits give low values 0.988 | locus YBR021W, strain FUR4, hits give low values 1.01 | locus YBR023C, strain chs3, hits give low values 0.964 | locus YBR171W, strain sec66, hits give low values 0.945 | locus YBR229C, strain ROT2, hits give low values 1.01 | locus YBR231C, strain swc5, hits give low values 0.991 | locus YBR279W, strain paf1, hits give low values 0.977 | locus YCL011C, strain gbp2, hits give low values 0.971 | locus YCL016C, strain dcc1, hits give low values 0.967 | locus YCL029C, strain bik1, hits give low values 0.996 | locus YCL061C, strain MRC1, hits give low values 0.968 | locus YCL069W, strain vba3, hits give low values 0.973 | locus YCR088W, strain abp1, hits give low values 0.975 | locus YDL005C, strain med2, hits give low values 0.972 | locus YDL035C, strain GPR1, hits give low values 1.03 | locus YDL040C, strain nat1, hits give low values 0.984 | locus YDL074C, strain BRE1, hits give low values 1.05 | locus YDL101C, strain DUN1, hits give low values 1.02 | locus YDL134C, strain PPH21, hits give low values 1.02 | locus YDL185W, strain tfp1, hits give low values 1 | locus YDL192W, strain arf1, hits give low values 1 | locus YDR001C, strain nth1, hits give low values 0.979 | locus YDR069C, strain doa4, hits give low values 0.978 | locus YDR101C, strain arx1, hits give low values 0.99 | locus YDR137W, strain rgp1, hits give low values 0.943 | locus YDR150W, strain NUM1, hits give low values 1.03 | locus YDR159W, strain sac3, hits give low values 0.985 | locus YDR162C, strain NBP2, hits give low values 1.06 | locus YDR195W, strain ref2 0.969 | locus YDR297W, strain sur2, hits give low values 0.983 | locus YDR318W, strain mcm21, hits give low values 0.996 | locus YDR334W, strain swr1, hits give low values 0.964 | locus YDR335W, strain msn5, hits give low values 0.978 | locus YDR388W, hits give low values 0.991 | locus YDR392W, strain spt3, hits give low values 0.873 | locus YDR502C, strain sam2, hits give low values 1.01 | locus YEL003W, strain gim4, hits give low values 0.995 | locus YEL037C, strain rad23, hits give low values 0.972 | locus YEL061C, strain CIN8 (second series), hits give low values 0.978 | locus YEL061C, strain CIN8, hits give low values 1.01 | locus YER015W, strain faa2, hits give low values 0.99 | locus YER016W, strain bim1, hits give low values 0.995 | locus YER110C, hits give low values 0.997 | locus YER111C, strain swi4, hits give low values 0.96 | locus YER155C, strain BEM2 (second series), hits give low values 0.973 | locus YER155C, strain BEM2, hits give low values 1.02 | locus YER167W, strain BCK2, hits give low values 1.02 | locus YFR010W, strain ubp6, hits give low values 0.974 | locus YGL078C, strain dbp3, hits give low values 1 | locus YGL086W, strain mad1, hits give low values 1 | locus YGL167C, strain pmr1, hits give low values 0.967 | locus YGL173C, strain kem1, hits give low values 0.97 | locus YGL227W, strain vid30, hits give low values 0.984 | locus YGL240W, strain doc1, hits give low values 0.992 | locus YGL248W, strain PDE1, hits give low values 1.02 | locus YGL253W, strain hxk2, hits give low values 0.98 | locus YGR078C, strain PAC10, hits give low values 1.05 | locus YGR135W, strain pre9, hits give low values 1.01 | locus YGR229C, strain SMI1, hits give low values 1.03 | locus YGR252W, strain gcn5, hits give low values 0.972 | locus YHR013C, strain ard1, hits give low values 0.952 | locus YHR027C, strain rpn1, hits give low values 0.968 | locus YHR030C, strain SLT2, hits give low values 1.01 and 0.991 | locus YHR079C, strain IRE1 (second series), hits give low values 1 | locus YHR079C, strain IRE1, hits give low values 0.984 | locus YHR094C, strain hxt1, hits give low values 1 | locus YHR129C, strain ARP1, hits give low values 1.01 | locus YHR142W, strain chs7, hits give low values 0.951 | locus YHR200W, strain rpn10, hits give low values 1.01 | locus YIL066C, strain RNR3, hits give low values 1.02 | locus YIL073C, strain SPO22, hits give low values 1.03 | locus YIL125W, strain kgd1, hits give low values 1.01 | locus YIR030C, strain dcg1, hits give low values 1 | locus YJL092W, strain hpr5, hits give low values 0.976 | locus YJL095W, strain BCK1 (second series), hits give low values 0.987 | locus YJL095W, strain BCK1, hits give low values 1.02 and 0.987 | locus YJL115W, strain asf1, hits give low values 0.958 | locus YJL129C, strain trk1, hits give low values 0.973 | locus YJL134W, strain LCB3, hits give low values 1.01 | locus YJL154C, strain vps35, hits give low values 0.982 | locus YJL164C, strain tpk1, hits give low values 0.954 | locus YJL166W, strain qcr8, hits give low values 0.968 | locus YJL168C, strain set2, hits give low values 0.995 | locus YJL187C, strain SWE1 (second series), hits give low values 1.02 | locus YJL187C, strain SWE1, hits give low values 0.974 | locus YJR043C, strain POL32, hits give low values 1.02 | locus YJR066W, strain TOR1, hits give low values 0.938
